Shown are actives, neighbours in structure and some others; about 19% of the full set was active somewhere.
TDP1 cell noCPT – qHTS for Inhibitors of human tyrosyl-DNA phosphodiesterase 1 (TDP1): qHTS in cells in absence of CPT | DT40 Tdp1-/- hTDP1 cells, no CPT, ATP luminescence, 48 h | Potency, µM (highest dose often 46.2 µM), for inactives: at the top dose activity change, negative = growth inhibition, most hits filed as inhibitors | 15% of 420,000 active | AID 686978, 2013; note: nearly all actives have a fitted effect of over 55% in size
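Cells were dispensed at 400 per well, compounds added by pin tool, plates incubated ≥48 hr at 37 °C, then CellTiter-Glo added for 30 min at room temperature before luminescence reading. Line: DT40 Tdp1-/- complemented with hTDP1; camptothecin omitted.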
RORgamma inh – ROR gamma (mouse) transcription inhibition. Potency, µM (highest dose often 53.6 µM), without a hit: at the highest dose activity change, negative = inhibition, most hits filed as inhibitors. Drosophila S2 Gal4-RORgamma UAS-luciferase reporter, 20 h. P51450. AID 2551. 5.4% of 310,000 active; note: nearly all actives have a fitted effect of over 60% in size
Target sequence (P51450 whole entry, looked up, the tested form may be a part): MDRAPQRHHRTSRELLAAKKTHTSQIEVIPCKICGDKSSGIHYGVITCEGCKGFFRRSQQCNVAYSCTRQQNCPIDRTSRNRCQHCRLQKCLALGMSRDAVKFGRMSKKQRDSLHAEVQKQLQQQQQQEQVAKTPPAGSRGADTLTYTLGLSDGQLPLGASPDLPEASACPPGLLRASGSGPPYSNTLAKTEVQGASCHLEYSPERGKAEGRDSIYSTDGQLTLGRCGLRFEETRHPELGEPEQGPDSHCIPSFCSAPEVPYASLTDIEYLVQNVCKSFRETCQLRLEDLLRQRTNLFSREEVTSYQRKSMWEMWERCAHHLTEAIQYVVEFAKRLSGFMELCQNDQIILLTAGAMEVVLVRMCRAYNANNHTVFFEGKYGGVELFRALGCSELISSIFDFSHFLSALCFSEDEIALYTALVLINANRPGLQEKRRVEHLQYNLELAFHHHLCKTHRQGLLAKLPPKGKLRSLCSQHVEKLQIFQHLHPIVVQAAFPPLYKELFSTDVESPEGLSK
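Drosophila Schneider cells stably carrying a metallothionein-driven Gal4 DBD–ROR gamma fusion and a UAS-Photinus luciferase reporter were exposed to compound for 1 hr, then induced with copper sulfate (700 uM final) for 20 hr at ambient temperature before luminescence reading.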
TDP1 inh – TDP1 (human) enzyme inhibition. Q9NUW8. recombinant TDP1, AlphaScreen DNA substrate cleavage. Potency, µM (titrated, usually from 130 µM), for inactives: at the top dose activity change, negative = inhibition, hits mostly inhibitors. 0.28% of 350,000 active. AID 485290; note: nearly all actives have a fitted effect of over 40% in size
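Recombinant human Tdp1 (E. coli-expressed, 1 nM final) preincubated with compounds 15 min at room temperature, then 5'-biotin/3'-phosphotyrosine-FITC DNA substrate (15 nM final) added for 5 min. AlphaScreen beads (10 ug/ml final) added 10 min; cleavage lowers signal.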
Gal4-VP16 FLuc – Gal4-VP16 reporter inhibition counter-screen. Drosophila S2 Gal4-VP16 UAS-luciferase, luminescence, 20 h. Potency, µM (top dose mostly 53.6 µM), for the others: top-dose activity, negative = inhibition, hits mostly inhibitors. 3.5% of 310,000 active. AID 2546;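 note: Gal4-VP16 expression switched on by copper sulfate through the metallothionein promoter; nearly all actives have a fitted effect of over 50% in size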
DT40 TDP1 CPT – DT40-hTDP1 cell growth loss with CPT | chicken DT40 Tdp1-/-;hTDP1 cells + 20 nM CPT, ATP luminescence, 48 h | Potency, µM (doses to about 46.2 µM), without a hit: at the highest dose activity change, negative = growth inhibition, most hits filed as inhibitors | 12% of 420,000 active | AID 686979; note: nearly all actives have a fitted effect of over 55% in size
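Chicken DT40 Tdp1-/- cells stably complemented with human TDP1 were seeded at 400 cells/well in medium containing 20 nM camptothecin, exposed to pin-transferred compounds, and grown at 37 °C for at least 48 hr. Viability was read as ATP luminescence.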
* = called active by the depositor; u = inconclusive; x = not tested or not shown; ! = not active in a repeat; [ ] = remark or other dose. Calls come from the whole dose curve; as a rule, active = well fitted curve in the direction sought with a large enough effect; inconclusive = small, poorly fitted or top-dose-only effect, or another doubt; inactive = no such curve, though single readings can be large; an effect the other way counts as inactive or inconclusive. % is set by controls: 0 for no effect and ±100 for the full control effect; potency is the fitted concentration of half-maximal effect.

SMILES	TDP1 cell noCPT	RORgamma inh	TDP1 inh	Gal4-VP16 FLuc	DT40 TDP1 CPT
Cc1ccccc1NC(=S)N1CCCC(c2nc3ccccc3[nH]2)C1 (centres undefined)	-11.0%	-7.0%	0.0%	-9.2%	19.7%
Cc1ccc(C)c(NC(=O)Cn2c(=O)n(Cc3cccs3)c(=O)c3cccnc32)c1	13µM*	x	-3.9%	x	18.4µM*
Cc1ccc(/C=C/C(=O)NCCc2ccccc2)o1	29.1µM*	-58.1%	-0.2%	-19.4%	5.8µM*
CC1=C(c2ccc(C)c(C)c2)S(=O)(=O)N=C1N1CCC(C(=O)NCc2ccc(N(C)C)cc2)CC1	u	x	5.8%	x	u
COc1cc(SC)ccc1C(=O)N1CCN(c2ccc(O)cc2)CC1	9.2µM*	20.4%	2.7%	-17.1%	u
COc1ccc(-c2noc(C3CCCN(C(=O)Nc4ccccc4F)C3)n2)cc1 (centres undefined)	23.1µM*	34.3%	6.0%	0.6%	u
COc1ccc(CCNCC2C(Oc3ccc(Cl)cc3)C(=O)N2c2ccccc2C)cc1OC (centres undefined)	23.1µM*	-28.4%	2.7%	u	u
c1ccc(-c2nnc(OCC3CCCO3)c3ccccc23)cc1 (centres undefined)	u	41.0%	0.0%	-4.6%	-0.9%
O=C(Nc1ccc(F)cc1)c1cccnc1Oc1ccccc1	4.6%	22.9%	x	1.6%	-0.4%
Cc1ccc(S(=O)(=O)NCC(=O)OCC(=O)Nc2cccc(S(=O)(=O)NC3=NCCCCC3)c2)cc1C	4.6%	6.7%	x	-2.9%	-0.5%
COc1ccccc1-c1cnc(C(O)c2ccc(F)c(C)c2)[nH]1 (centres undefined)	-29.5%	x	x	x	u
CN=C(C)/C(C(=O)OC)=C(/O)c1ccccc1F	1.4%	10.4%	1.2%	-9.9%	-7.1%
CCc1c(C)nc2[nH]nc(-c3ccccc3C)n2c1=O	14.6µM*	-40.4%	2.8%	u	u
Nc1nnnn1/N=C/c1cccc(Oc2ccccc2)c1	-3.8%	37.3%	9.5%	9.3%	-3.5%
Cc1ccc(NC(=O)CN2C(=O)CCS(=O)(=O)c3ccccc32)cc1Cl	0.7%	18.7%	2.5%	-3.3%	-3.2%
O=c1c2c(-c3ccccc3)csc2ncn1/N=C/c1c2ccccc2cc2ccccc12	16.4µM*	28.2%	3.0%	2.7%	u
Cc1ccc2c(c1)C1CN(C)CCC1N2Sc1ccccc1[N+](=O)[O-] (centres undefined)	16.4µM*	2.1%	12.5%	-19.3%	u
CSc1ccc(CCNC(=O)C2CCN(c3nc4ccccc4nc3C(F)(F)F)CC2)cc1	11.6µM*	x	-2.6%	x	14.6µM*
O=C(NC(=S)N1CCN(c2ccc(O)cc2)CC1)c1ccco1	u	x	2.4%	x	u
COc1cc2cnc(C3=CCCCC3)cc2cc1OC	u	x	2.4%	x	u
CC(C)(C)n1nc(-c2ccc(Cl)cc2)c2c(N)ncnc21	18.4µM*!	-21.1%	7.3%	-1.4%	8.2µM*!
CCN(c1ccc(OCC(=O)OCC(=O)Nc2ccc(F)c(F)c2F)cc1)S(=O)(=O)c1ccccc1	-14.0%	-5.3%	0.0%	0.3%	14.3%
O=C(CCn1cnc2ccccc21)N/N=C/c1ccccc1O	23.1µM*	0.447µM*	5.5%	0.631µM*	u
COc1ccccc1Oc1cn[nH]c1-c1ccc(OCC(=O)NN)cc1O	-18.1%	-26.0%	x	-1.3%	-12.1%
Cc1cc(C)c2c(=O)n3c(nc2c1)C(Cc1ccc(O)cc1)NC(=O)c1cccnc1-3 (centres undefined)	18.4µM*	x	x	x	u
SMILES	TDP1 cell noCPT	RORgamma inh	TDP1 inh	Gal4-VP16 FLuc	DT40 TDP1 CPT
COc1ccc(OCCSc2nc(N)cc(=O)[nH]2)cc1	-21.8%	36.5%	-10.3%	u	-19.8%
Nc1cc(N)nc(SCC(=O)Nc2cc(S(=O)(=O)N3CCOCC3)ccc2Cl)n1	-13.0%	-1.4%	1.1%	-14.1%	u
CCOC(=O)C1(Cc2cccc(F)c2)CCN(Cc2nc(CC)[nH]c2C)CC1	23.1µM*	-10.2%	7.3%	-3.4%	u
COc1ccccc1-c1nc(Nc2ccncc2)c2ccccc2n1	u	-32.5%	x	9.1%	u
COc1ccc(S(=O)(=O)N2CCN(c3ccccc3)CC2)cc1C(=O)N1CCCC1	-19.9%	-1.8%	2.7%	18.1%	-0.7%
CCOC(=O)C1CCC(C(=O)OCC)N1c1ccc(C=O)cc1 (centres undefined)	u	x	x	x	-2.9%
COc1ccc(/C=C2\SC(N)=NC2=O)cc1	u	12.9%	0.6%	-0.4%	u
CC(C)C[C@@H](CO)N(Cc1ccccc1)S(=O)(=O)N(Cc1ccccc1)[C@@H](CO)CC(C)C	18.4µM*	x	-2.1%	x	16.4µM*!
Cc1ccc(N/N=C2\CC(=O)c3ccccc32)cc1Cl	x	-11.6%	x	-19.5%	x
O=c1[nH]c(CSc2nnc(Cc3ccccc3)o2)nc2ccccc12	u	1.5%	-5.3%	-1.4%[10 µM]	-19.3%
Cc1cccc(N2CCN(S(=O)(=O)c3ccc(F)c(C(=O)Nc4cccc(Cl)c4C)c3)CC2C)c1 (centres undefined)	u	x	5.2%	x	u
CCCN1CCN(C(=O)c2ccc(Sc3ccc(C)cc3)c(NC(C)=O)c2)CC1	u	39.0%	5.1%	5.5%	u
Cc1ccc(F)c(CNC(=O)C2CCC(=O)N(Cc3ccccn3)C2)c1F (centres undefined)	4.6%	-3.2%	2.8%	11.6%	u
CC1(C(=O)Nc2cccc3ccccc23)CCN1C(=O)C1(c2ccccc2)CCCC1 (centres undefined)	18.4µM*	x	x	x	u
CCN(CC)c1ccc(-c2nc(-c3ccccn3)no2)cc1[N+](=O)[O-]	16.4µM*	x	5.7%	x	-7.1%
O=[N+]([O-])c1ccc2[nH]c(=S)[nH]c2c1	-16.7%	x	x	x	2.2%
CC(=O)Nc1ccc(NC(=S)NC(=O)C2CC2)cc1	2.4%	-4.5%	2.1%[56.1 µM]	-2.0%	3.3%
CCOc1ccc(CNS(=O)(=O)c2ccc(-c3coc(C)n3)cc2)cc1	18.4µM*	x	x	x	u
O=C(NCc1ccccc1)NCC12CC3CC(CC(C3)C1)C2	u	1.4%	0.0%	0.3%	u
S=C(Nc1cc(Cl)cc(Cl)c1)N1CCCC1	13.4%	5.01µM*	1.7%	u	3.0%
O=C1c2ccccc2C(=O)c2cc(S(=O)(=O)Nc3ccccc3)ccc21	20.6µM*	-14.5%	10.8%	u	14.6µM*
CSc1nnc(-c2cccn(Cc3cccc(Cl)c3)c2=O)o1	u	-0.3%	x	-12.8%	0.5%
C#Cc1cccc(Nc2nc(NC(C)C)nc3ccsc23)c1	20.6µM*	x	x	x	u
COc1ccc(C2=NS(=O)(=O)N(C)C(C(=O)N3CCc4ccccc4C3)=C2)cc1OC	9.2µM*	u	x	u	18.4µM*
Cc1ccc(C)c(NC(=O)c2ccc(=O)n(Cc3ccc(F)cc3)c2)c1	u	x	-9.9%	x	u
CCc1cccc(C)c1NC(=O)CN(C)Cc1cccc(F)c1	16.4µM*	3.3%	-1.4%	-7.3%	u
